Cruzain inh Det – qHTS Assay for Promiscuous and Specific Inhibitors of Cruzain (with detergent); purified cruzain, Z-FR-AMC fluorescence, 0.01% Triton; 0.43% of 200,000 active; Potency, µM, for inactives: max response, negative = inhibition, most hits filed as inhibitors;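 further: plate controls were neutral wells for no effect and buffer without enzyme for full effect; nearly all actives have a fitted effect of over 40% in size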
Target sequence (P25779 123-467 limits assumed): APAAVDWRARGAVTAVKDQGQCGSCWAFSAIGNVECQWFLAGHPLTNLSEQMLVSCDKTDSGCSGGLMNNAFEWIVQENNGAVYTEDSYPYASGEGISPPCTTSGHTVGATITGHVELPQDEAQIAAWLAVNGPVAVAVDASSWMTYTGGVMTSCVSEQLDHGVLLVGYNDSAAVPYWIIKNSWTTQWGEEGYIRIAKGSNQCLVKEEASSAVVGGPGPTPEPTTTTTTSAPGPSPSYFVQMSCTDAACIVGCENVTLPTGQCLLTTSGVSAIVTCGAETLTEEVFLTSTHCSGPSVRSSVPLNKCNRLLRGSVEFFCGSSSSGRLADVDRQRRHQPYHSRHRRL
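Cruzain (1.5 nM) preincubated 15 min at RT with compound in 100 mM sodium acetate pH 5.5, 5 mM DTT, 0.01% Triton X-100. Reaction started with 2 uM Z-FR-AMC; AMC fluorescence (ex 360/em 450 nm) change over 60 s gave rate.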
Cruzain noTriton – qHTS Assay for Promiscuous and Specific Inhibitors of Cruzain (without detergent) | purified cruzain, Z-FR-AMC fluorescence, no detergent | Potency, µM, without a hit: max response, negative = inhibition, most hits filed as inhibitors | 2.3% of 200,000 active | AID 1476, 2009;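 further: plate controls were enzyme without inhibitor for no effect and buffer without enzyme for full effect; nearly all actives have a fitted effect of over 40% in size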
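Purified cruzain at 1.5 nM, pre-incubated 15 min with compound at room temperature in 100 mM sodium acetate pH 5.5, 5 mM DTT, 0.00005% Triton X-100. Reaction started with 2 uM Z-FR-AMC; AMC fluorescence increase over 60 s gives rate.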
Numbers without * were called inactive; ? = inconclusive. Sampled rows, rich in hits. Any-hit rate of the full collection: about 2.5%. The call rests on the fitted dose curve; in most records, active means well fitted curve in the direction sought with a large enough effect; inconclusive means small, poorly fitted or top-dose-only effect, or another doubt; inactive means no such curve, though single readings can be large; an effect the other way counts as inactive or inconclusive. Potency means the concentration at half of the fitted maximal effect.

SMILES | Cruzain inh Det | Cruzain noTriton
C=CCOc1c(Br)cc(/C=N/NC(N)=O)cc1OC | -3% | 7%
O=C1C=CC2=C3c4cc(O)c(O)cc4C[C@]3(O)COC2=C1 | -1% | -6%
COc1ccc(NC(=O)CN2C(=O)C3(SCC(=O)N3c3ccccc3)c3ccccc32)cc1Cl (centres undefined) | -5% | 20µM*
Cc1ccc(-c2csc(-c3c(N)c(C(=O)c4ccc5c(c4)OCO5)n4ccccc34)n2)cc1 | -2% | ?
CN(C)c1ccc(NC(=O)c2cn(-c3ccccc3)nc2-c2cccs2)cc1 | -1% | ?
C[C@H]1COc2c(N3CCN(C)CC3)c(F)cc3c(=O)c(C(=O)NCc4ccco4)cn1c23 | 2% | -6%
CCCCCNC(=O)C(C#N)c1nc2ccccc2nc1N1CCCC1 (centres undefined) | -2% | 13µM*
CC(C)(C)CC(=O)NCCCCCCNC(=O)CC(C)(C)C | 2% | 21%
Cc1ccc(-c2nc3c(C)cccn3c2Nc2ccccc2C)s1 | -9% | -10%
O=C(NNc1nc(-c2ccccc2)cs1)c1ccccc1 | -1% | ?
O=C(/C=C/c1ccccc1)NC(NC(=S)Nc1ccc(Cl)cc1)C(Cl)(Cl)Cl (centres undefined) | -1% | ?
Cc1ccc(C(=O)Nc2nc(-c3cc(Cl)sc3Cl)cs2)cc1 | 5% | ?
CCOc1ccccc1CNC(=O)c1ccc2nc(CCc3ccccc3)oc2c1 | -3% | 13%
Cc1[nH]c2ccccc2c1/C=N/Nc1ccc(F)cc1F | -1% | ?
CC(=O)[C@H](C(=N)C#N)C(=O)Nc1ccccc1 | 1% | 8%
O=C1CCCC2=C1C(c1cn(-c3ccccc3)nc1-c1cccs1)c1c([nH]c(=O)[nH]c1=O)N2 (centres undefined) | 14µM* | 13µM*
C=CC(=O)CC | 2% | 3%
CCCCC[C@H](O)/C=C/C=C/C=C/[C@H](O)C/C=C\CCCC(=O)O | 1% | -5%
COC(=O)CSc1nc(N)c(C#N)c(-c2ccco2)c1C#N | -3% | 7%
CCOC(=O)c1sc(Nc2nc3ccc(OC)cc3s2)cc1C | -4% | ?
COC(=O)c1sc(N2C(=O)c3oc4ccccc4c(=O)c3C2c2ccc(O)cc2)nc1C (centres undefined) | 5% | -13%
COc1ccccc1NC(=O)Cn1nnc(C(=O)NCc2cccs2)c1N | 0% | -26%
CCCCCCNC(=O)C(C#N)c1nc2ccccc2nc1N1CCCC1 (centres undefined) | -9% | -16%
O=C(Nc1cc(Sc2ccccn2)cc([N+](=O)[O-])c1)c1ccc(Cl)cc1 | 4% | 13µM*
COc1ccc(N2CCC(CNC(=O)Nc3cccc(OC)c3)C2)cc1 (centres undefined) | 0% | ?
SMILES | Cruzain inh Det | Cruzain noTriton
COc1ccccc1-c1cc(SC)c(C#N)c(=O)o1 | -1% | -2%
CCOC(=O)CSc1nc(N(C)C)nc(N(C)C#N)n1 | 16µM* | 20µM*
C=C(C)Cn1c(SCC(=O)N/N=C/c2c(O)ccc3ccccc23)nc2ccccc2c1=O | -5% | 16µM*
CC(NC(=O)COC(=O)c1cc(NS(=O)(=O)c2ccc(Cl)c([N+](=O)[O-])c2)ccc1O)C1CC2CCC1C2 (centres undefined) | -10% | 6.3µM*
Cc1cc(C)cc(OCC(=O)Nc2ccc3c(c2)C(=O)c2ccccc2C3=O)c1 | -1% | 25µM*
O=C1CCC=C1C(O)c1ccc2c(c1)OCO2 (centres undefined) | 3% | -7%
COc1cc(NC(=O)c2cc(-c3cccc(OC)c3)n[nH]2)cc(OC)c1 | -8% | 13%
COc1ccc(-c2nn(-c3ccccc3)cc2C(=O)Nc2ccccc2OC)cc1 | -3% | -3%
COc1ccc(C(=O)Nc2cc(-c3cccc(C)c3)nn2-c2ccccc2)cc1 | -2% | -22%
CCCCOc1ccccc1NC(=O)CC1Nc2ccccc2NC1=O (centres undefined) | 0% | 25µM*
Cc1ccc(/C=C/c2onc(C)c2S(=O)(=O)N2CCC(C(=O)NCC(C)c3ccccc3)CC2)cc1 (centres undefined) | -2% | -3%
CCCCC(CC)Cn1c(O)c(/C=C2\C=NN=C2c2ccccc2)sc1=S (centres undefined) | -1% | 7.9µM*
O=C(CCC1CCCC1)N1CCc2c([nH]c3ccccc23)C1c1ccc(Cl)cc1 (centres undefined) | 4% | 7.9µM*
Cc1cc(C)n2nc(-c3cccnc3)nc2n1 | 3% | 5%
COc1ccc(C2=NC(C)(C)N(CC(=O)Nc3ccc(F)c(F)c3)C2=O)cc1 | -5% | -4%
Cc1cc(-n2ccnc(NCCc3ccc(S(N)(=O)=O)cc3)c2=O)ccc1Br | -14% | -17%
CC1CCc2nc(NC(=O)c3ccc(S(=O)(=O)N4CCCc5ccccc54)cc3)sc2C1 (centres undefined) | -5% | 7.9µM*
O=C(CN1C(=O)C2CCCCN2c2ccc(C(=O)N3CCCC3)cc21)NCc1ccccc1 (centres undefined) | -3% | -1%
COc1ccccc1C1Nc2cccc3cccc(c23)N1 | -4% | 25µM*
CCNc1nc(NCC)nc(N(C)N)n1 | 2% | 12%
CC(C)(C)c1ccc(-c2cc(C(=O)NNC(=O)Nc3ccccc3)c3ccccc3n2)cc1 | -3% | ?
Cc1ccc(-c2nnn(CC(=O)Nc3ccc(S(=O)(=O)N4CCC(C)CC4)cc3)n2)cc1 | 3% | 10µM*
CCCC(O)c1nc2ccccc2n1CCCOc1ccc(Cl)cc1 (centres undefined) | -3% | -2%
O=C(Nc1ccc(OC(F)F)c(Cl)c1)Nc1ccc2c(c1)OCO2 | 6% | ?
COc1cc(C2C(=O)N(C3CCCCCC3)CC(=O)N2CCc2ccccc2)ccc1OC(C)C (centres undefined) | 0% | 9%
SMILES | Cruzain inh Det | Cruzain noTriton
COc1ccc(-n2c(C)cc(C(=O)COC(=O)Cc3n[nH]c(=O)c4ccccc34)c2C)cc1 | -6% | ?
C/C(=N\NC(=O)c1ccc(CN(C)S(=O)(=O)c2ccc(C)cc2)cc1)c1ccc(OC(F)F)cc1 | -2% | 4%
O=C(CSc1nnc2c(n1)[nH]c1ccccc12)OCc1ccccc1 | -3% | 25µM*
N#Cc1c(NC2CCCCC2)nc(-c2ccco2)c2c1CCCC2 | 16µM* | 25µM*
Cc1cc(C=O)c(C)n1-c1sc2c(c1C(=O)O)CCCC2 | -3% | -2%
CN[C@@H]1[C@H](O[C@H]2[C@@H](O[C@@H]3[C@@H](O)[C@@H](O)[C@@H](N=C(N)N)[C@@H](O)[C@@H]3N=C(N)N)O[C@@H](C)[C@]2(O)CO)O[C@H](CO)[C@@H](O)[C@@H]1O | -5% | 0%
COc1cc2nc(SCc3ccc(F)cc3)n(Cc3cccs3)c(=N)c2cc1OC | 5% | ?
COc1ccc2c(c1)CCc1c(C(=O)Nc3cc(C)n(Cc4ccc(Cl)cc4)n3)noc1-2 | -3% | 13µM*
Cc1nc2ccc3nc(NC(=O)c4ccc5c(c4)OCCO5)sc3c2s1 | 3% | -5%
Cc1nn(C)c2c1c(C(F)(F)F)cc(=O)n2CC(=O)N1CCC(C)CC1 | -5% | ?
Cc1ccn2c(Nc3ccc4c(c3)OCCO4)c(-c3ccc(C)o3)nc2c1 | -15% | -9%

Screening data: PubChem, National Center for Advancing Translational Sciences (NCATS)
